The values below come from publication PMC7862700, “An all-to-all approach to the identification of sequence-specific readers for epigenetic DNA modifications on cytosine”.

Experiment in all cases: DAPPL (digital affinity profiling via proximity ligation, sequencing); 10 mM Tris-HCl pH 7.5, 50 mM NaCl, 1 mM DTT, 4% glycerol, room temperature, 30 min; GST-TFs on glutathione beads, 16-mer random dsDNA library, 0.1% formaldehyde crosslink after washing; high values mean tight binding
Settings in all cases: protein: recombinant; tags: N-terminal GST; dsDNA, one strand shown

The target in one assay is T1, ERF (Homo sapiens, UniProt P50548 1-548).
T1 sequence: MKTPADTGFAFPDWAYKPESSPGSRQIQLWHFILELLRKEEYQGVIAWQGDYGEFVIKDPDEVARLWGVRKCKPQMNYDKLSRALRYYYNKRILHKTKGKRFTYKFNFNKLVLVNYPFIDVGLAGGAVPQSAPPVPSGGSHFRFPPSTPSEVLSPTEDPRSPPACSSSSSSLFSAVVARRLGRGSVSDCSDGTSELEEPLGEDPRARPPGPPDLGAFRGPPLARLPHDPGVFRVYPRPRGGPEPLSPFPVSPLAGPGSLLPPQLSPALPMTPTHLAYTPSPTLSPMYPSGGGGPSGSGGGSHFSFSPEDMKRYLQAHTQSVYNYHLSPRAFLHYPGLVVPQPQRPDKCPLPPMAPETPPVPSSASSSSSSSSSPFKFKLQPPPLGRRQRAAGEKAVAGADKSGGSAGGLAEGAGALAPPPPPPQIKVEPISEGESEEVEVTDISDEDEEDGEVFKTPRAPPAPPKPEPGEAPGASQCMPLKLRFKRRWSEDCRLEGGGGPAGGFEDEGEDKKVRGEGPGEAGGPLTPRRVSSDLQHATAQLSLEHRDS
Put shortly: (§1)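 Human transcription factors carrying a GST fusion were produced in yeast, bound to glutathione beads, tagged with DNA barcodes and pooled together with a tag-only sample. Each pool was held with 200 nmole of a random double-stranded 16-mer DNA library in Tris/NaCl/DTT/glycerol buffer for 30 min at room temperature, then washed, crosslinked in 0.1% formaldehyde, proximity-ligated with BsaI/T4 ligase (1 h, 37 °C), PCR-amplified and sequenced on an Illumina NextSeq500. Binding signal is the read frequency of each hexamer for a given factor divided by its frequency in the tag-only sample.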

A further assay has as its target T2, ETV3L (Homo sapiens, UniProt Q6ZN32 1-361).
T2 sequence: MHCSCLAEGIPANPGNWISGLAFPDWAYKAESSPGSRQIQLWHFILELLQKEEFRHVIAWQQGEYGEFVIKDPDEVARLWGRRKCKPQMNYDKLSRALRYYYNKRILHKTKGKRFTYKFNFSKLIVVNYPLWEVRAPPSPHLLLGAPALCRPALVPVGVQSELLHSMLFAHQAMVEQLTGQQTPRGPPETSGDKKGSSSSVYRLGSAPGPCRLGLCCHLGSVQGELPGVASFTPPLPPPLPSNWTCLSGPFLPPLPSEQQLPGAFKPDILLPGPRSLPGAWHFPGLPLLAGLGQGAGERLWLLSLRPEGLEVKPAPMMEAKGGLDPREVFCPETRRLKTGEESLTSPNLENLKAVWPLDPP
The gist of the method:
as §1

A further assay deals with T3, ETS2 (Homo sapiens, UniProt P15036 1-469).
T3 sequence: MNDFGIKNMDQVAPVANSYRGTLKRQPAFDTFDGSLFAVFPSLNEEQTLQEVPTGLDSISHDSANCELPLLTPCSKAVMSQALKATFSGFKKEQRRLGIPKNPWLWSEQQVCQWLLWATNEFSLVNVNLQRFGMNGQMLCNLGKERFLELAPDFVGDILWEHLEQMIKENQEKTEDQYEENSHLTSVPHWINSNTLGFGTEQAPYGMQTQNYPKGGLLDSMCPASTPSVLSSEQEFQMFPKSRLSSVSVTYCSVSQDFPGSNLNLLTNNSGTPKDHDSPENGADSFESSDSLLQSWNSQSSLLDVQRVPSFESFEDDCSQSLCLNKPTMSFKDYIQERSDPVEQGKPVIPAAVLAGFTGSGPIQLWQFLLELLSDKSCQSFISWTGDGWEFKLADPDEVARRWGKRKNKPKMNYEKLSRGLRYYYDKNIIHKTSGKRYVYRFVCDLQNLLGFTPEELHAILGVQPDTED
The gist of the method:
as §1

Another assay deals with T4, SPDEF (Homo sapiens, UniProt O95238 1-335).
T4 sequence: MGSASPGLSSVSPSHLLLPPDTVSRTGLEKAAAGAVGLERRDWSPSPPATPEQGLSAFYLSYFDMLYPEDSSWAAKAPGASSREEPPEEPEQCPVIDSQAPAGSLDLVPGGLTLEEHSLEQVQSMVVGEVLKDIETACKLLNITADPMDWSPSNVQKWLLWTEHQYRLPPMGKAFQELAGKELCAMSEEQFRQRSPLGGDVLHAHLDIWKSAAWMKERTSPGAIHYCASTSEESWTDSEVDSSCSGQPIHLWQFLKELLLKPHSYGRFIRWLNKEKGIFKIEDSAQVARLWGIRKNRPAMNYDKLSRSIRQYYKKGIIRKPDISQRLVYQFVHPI
The gist of the method:
as §1

In another assay the target is T5, ETV7 (Homo sapiens, UniProt Q9Y603 1-341).
T5 sequence: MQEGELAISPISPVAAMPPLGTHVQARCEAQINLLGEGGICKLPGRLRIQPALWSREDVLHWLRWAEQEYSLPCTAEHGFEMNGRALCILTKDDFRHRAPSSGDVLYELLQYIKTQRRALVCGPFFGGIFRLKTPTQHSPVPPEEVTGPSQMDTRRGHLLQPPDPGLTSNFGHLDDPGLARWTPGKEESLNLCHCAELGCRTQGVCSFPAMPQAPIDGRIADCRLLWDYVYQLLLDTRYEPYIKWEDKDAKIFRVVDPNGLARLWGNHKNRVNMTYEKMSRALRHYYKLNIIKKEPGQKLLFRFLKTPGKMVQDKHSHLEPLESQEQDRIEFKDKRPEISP
Put shortly:
as §1

Another assay addresses T6, ELF5 (Homo sapiens, UniProt Q9UKW6-2 1-255).
T6 sequence: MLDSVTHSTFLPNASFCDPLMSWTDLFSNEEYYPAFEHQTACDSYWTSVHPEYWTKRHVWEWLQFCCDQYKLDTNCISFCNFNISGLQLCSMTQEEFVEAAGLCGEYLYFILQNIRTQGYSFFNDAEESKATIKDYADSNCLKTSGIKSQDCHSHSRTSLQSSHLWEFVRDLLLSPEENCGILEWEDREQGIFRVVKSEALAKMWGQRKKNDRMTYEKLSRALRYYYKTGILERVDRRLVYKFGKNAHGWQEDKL
The gist of the method: as §1

The target in the next assay is T7, ETV3 (Homo sapiens, UniProt P41162-2 1-143).
T7 sequence: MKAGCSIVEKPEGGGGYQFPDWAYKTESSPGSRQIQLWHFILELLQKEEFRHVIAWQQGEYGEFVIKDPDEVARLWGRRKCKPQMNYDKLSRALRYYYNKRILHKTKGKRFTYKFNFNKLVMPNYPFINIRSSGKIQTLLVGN
The gist of the method:
as §1

A further assay deals with ETV6 (Homo sapiens, UniProt P41212 1-452). The gist of the method: as §1
Sequence of ETV6 (P41212 whole entry): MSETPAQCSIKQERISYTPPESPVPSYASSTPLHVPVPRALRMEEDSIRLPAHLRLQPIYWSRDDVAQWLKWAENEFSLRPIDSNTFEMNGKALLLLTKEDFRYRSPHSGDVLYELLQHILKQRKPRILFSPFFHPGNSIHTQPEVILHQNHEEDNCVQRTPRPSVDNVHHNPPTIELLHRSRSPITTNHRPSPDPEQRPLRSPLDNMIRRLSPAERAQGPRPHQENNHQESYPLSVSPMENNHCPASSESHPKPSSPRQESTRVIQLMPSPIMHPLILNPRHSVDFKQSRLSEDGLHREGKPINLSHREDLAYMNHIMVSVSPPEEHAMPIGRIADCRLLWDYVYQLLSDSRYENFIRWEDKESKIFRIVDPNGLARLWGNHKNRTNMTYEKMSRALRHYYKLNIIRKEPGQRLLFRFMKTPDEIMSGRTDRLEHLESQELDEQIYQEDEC

Regarding TTGCTG, the binding signal in the assay with ERF was 1.28 fold enrichment (6-mer frequency, TF over GST control); with ETV3L, 1.26 fold enrichment (6-mer frequency, TF over GST control); in the assay with ETS2, 1.21 fold enrichment (6-mer frequency, TF over GST control); with SPDEF, 1.18 fold enrichment (6-mer frequency, TF over GST control); with ETV7, 1.37 fold enrichment (6-mer frequency, TF over GST control); with ELF5, 1.14 fold enrichment (6-mer frequency, TF over GST control). In addition, the binding signal with ETV3 is 1.23 fold enrichment (6-mer frequency, TF over GST control); with ETV6, 1.13 fold enrichment (6-mer frequency, TF over GST control).

With GACTAC, the binding signal was 1.19 fold enrichment (6-mer frequency, TF over GST control) with ERF; 1.17 fold enrichment (6-mer frequency, TF over GST control) with ETV3L; 1.08 fold enrichment (6-mer frequency, TF over GST control) in the assay with ETS2; 1.1 fold enrichment (6-mer frequency, TF over GST control) with SPDEF; 1.17 fold enrichment (6-mer frequency, TF over GST control) with ETV7; 1.24 fold enrichment (6-mer frequency, TF over GST control) in the assay with ELF5. The binding signal with ETV3 is 1.11 fold enrichment (6-mer frequency, TF over GST control); with ETV6, 1.11 fold enrichment (6-mer frequency, TF over GST control).

Take TTTAAT: the binding signal was 1.33 fold enrichment (6-mer frequency, TF over GST control) with ERF; 1.37 fold enrichment (6-mer frequency, TF over GST control) with ETV3L; 1.37 fold enrichment (6-mer frequency, TF over GST control) in the assay with ETS2; 1.17 fold enrichment (6-mer frequency, TF over GST control) in the assay with SPDEF; 1.46 fold enrichment (6-mer frequency, TF over GST control) with ETV7; 1.28 fold enrichment (6-mer frequency, TF over GST control) with ELF5. Besides, the binding signal is 1.21 fold enrichment (6-mer frequency, TF over GST control) in the assay with ETV3 and 1.28 fold enrichment (6-mer frequency, TF over GST control) with ETV6.

As for GGGCTA, the binding signal is 1.02 fold enrichment (6-mer frequency, TF over GST control) with ERF; 1.18 fold enrichment (6-mer frequency, TF over GST control) with ETV3L; 1.2 fold enrichment (6-mer frequency, TF over GST control) with ETS2; 1.09 fold enrichment (6-mer frequency, TF over GST control) with SPDEF; 1.06 fold enrichment (6-mer frequency, TF over GST control) with ETV7; 1.09 fold enrichment (6-mer frequency, TF over GST control) with ELF5. For the same sequence, the binding signal with ETV3 was 1.12 fold enrichment (6-mer frequency, TF over GST control); with ETV6, 1.13 fold enrichment (6-mer frequency, TF over GST control).

As to CGTACA, the binding signal with ERF is 1.21 fold enrichment (6-mer frequency, TF over GST control); with ETV3L it was 1.17 fold enrichment (6-mer frequency, TF over GST control); with ETS2, 1.18 fold enrichment (6-mer frequency, TF over GST control); with SPDEF, 1.2 fold enrichment (6-mer frequency, TF over GST control); with ETV7, 1.25 fold enrichment (6-mer frequency, TF over GST control); with ELF5 it was 1.17 fold enrichment (6-mer frequency, TF over GST control). Further, the binding signal was 1.14 fold enrichment (6-mer frequency, TF over GST control) with ETV3 and 1.2 fold enrichment (6-mer frequency, TF over GST control) with ETV6.

Consider CGATAC, for which the binding signal with ERF was 1.2 fold enrichment (6-mer frequency, TF over GST control); with ETV3L, 1.18 fold enrichment (6-mer frequency, TF over GST control); with ETS2 it was 1.19 fold enrichment (6-mer frequency, TF over GST control); with SPDEF, 1.29 fold enrichment (6-mer frequency, TF over GST control); with ETV7 it was 1.02 fold enrichment (6-mer frequency, TF over GST control); in the assay with ELF5, 1.1 fold enrichment (6-mer frequency, TF over GST control). For the same sequence, the binding signal with ETV3 was 1.15 fold enrichment (6-mer frequency, TF over GST control); with ETV6 it was 1.09 fold enrichment (6-mer frequency, TF over GST control).

On to AGTTTC, for which the binding signal with ERF was 1.22 fold enrichment (6-mer frequency, TF over GST control); in the assay with ETV3L, 1.33 fold enrichment (6-mer frequency, TF over GST control); with ETS2 it was 1.3 fold enrichment (6-mer frequency, TF over GST control); with SPDEF it was 1.19 fold enrichment (6-mer frequency, TF over GST control); in the assay with ETV7, 1.29 fold enrichment (6-mer frequency, TF over GST control); in the assay with ELF5 it was 1.65 fold enrichment (6-mer frequency, TF over GST control). Besides, the binding signal with ETV3 is 1.36 fold enrichment (6-mer frequency, TF over GST control); with ETV6 it was 1.29 fold enrichment (6-mer frequency, TF over GST control).
